The values that follow come from PubChem BioAssay (NCATS).

Several values for one entry are separate records, joined by “and”; a condition that tells them apart may be missing. Identical values can stand only once. Unmarked numbers belong to inactive results. Inconclusive results are not listed. Activity calls are given as the source filed them. Unless noted, the call rests on the fitted dose curve; in most records, active means well fitted curve in the direction sought with a large enough effect; inconclusive means small, poorly fitted or top-dose-only effect, or another doubt; inactive means no such curve, though single readings can be large; an effect the other way counts as inactive or inconclusive.

T1 sequence (P35557 whole entry, looked up): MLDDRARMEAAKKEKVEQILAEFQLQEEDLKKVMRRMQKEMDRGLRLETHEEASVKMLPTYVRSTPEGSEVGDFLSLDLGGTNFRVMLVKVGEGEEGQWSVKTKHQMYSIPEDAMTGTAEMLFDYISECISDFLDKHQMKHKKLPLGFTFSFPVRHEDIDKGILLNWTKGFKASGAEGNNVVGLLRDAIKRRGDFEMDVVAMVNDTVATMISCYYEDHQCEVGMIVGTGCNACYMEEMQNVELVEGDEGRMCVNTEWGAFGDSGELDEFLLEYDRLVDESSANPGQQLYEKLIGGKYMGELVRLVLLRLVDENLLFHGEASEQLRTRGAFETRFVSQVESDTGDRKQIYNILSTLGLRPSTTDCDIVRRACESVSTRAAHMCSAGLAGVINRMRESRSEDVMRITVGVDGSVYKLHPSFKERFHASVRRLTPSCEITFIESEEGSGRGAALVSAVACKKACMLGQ
T1 sequence (Q14397 whole entry, looked up): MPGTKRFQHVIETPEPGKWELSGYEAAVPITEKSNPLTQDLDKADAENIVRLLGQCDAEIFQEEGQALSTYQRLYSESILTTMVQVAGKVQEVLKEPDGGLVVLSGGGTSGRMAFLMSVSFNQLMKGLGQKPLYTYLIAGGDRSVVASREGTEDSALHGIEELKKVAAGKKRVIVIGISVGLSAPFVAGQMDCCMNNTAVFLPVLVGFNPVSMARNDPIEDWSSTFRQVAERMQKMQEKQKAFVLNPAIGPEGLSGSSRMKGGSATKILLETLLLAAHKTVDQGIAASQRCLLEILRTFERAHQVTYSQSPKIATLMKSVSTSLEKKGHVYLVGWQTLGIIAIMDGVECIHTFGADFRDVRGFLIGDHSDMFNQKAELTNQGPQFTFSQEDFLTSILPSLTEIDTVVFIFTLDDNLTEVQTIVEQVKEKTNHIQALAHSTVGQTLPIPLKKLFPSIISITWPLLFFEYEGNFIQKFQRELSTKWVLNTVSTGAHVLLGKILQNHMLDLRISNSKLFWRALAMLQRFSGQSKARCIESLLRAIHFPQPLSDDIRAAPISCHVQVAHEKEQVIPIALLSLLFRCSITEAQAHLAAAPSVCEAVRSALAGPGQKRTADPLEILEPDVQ

Tested on in the first assay: not listed separately
Kind of assay: qHTS for Activators of Parkin Expression: LOPAC Validation Assay (FLuc Reporter) (AID 720573). The following applies: Cell line, PRKN promoter firefly luciferase reporter, vehicle wells = 0, positive control = 100%; series mostly up to 46.1 µM; activation: at the top concentration. The gist of the method: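 FLuc signal from Parkin-promoter coincidence reporter neuronal cells, normalized to DMSO and positive control (100%). Cells (1,500/well) pre-incubated 24 h, then exposed to LOPAC compounds in 7-point dose response for 24 h at 37 C, 5% CO2.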
(In general: In qHTS, concentration-response curves come from the screen itself.)
Turning to `CNCCc1ccc(O)c(O)c1`, the “activation” value is -11%.
Regarding `O=C(Cc1ccc(Cl)c(Cl)c1)N1CCCCC1CN1CCCC1` (centres undefined), the “activation” value was 0.0433%.
Same read-out and setting: then `O=C(O)CC[N+](=O)[O-]`, with -4.06%.
Still for that read-out and setting: as for `CCCN(CCC)C1CCc2ccc(O)cc2C1` (centres undefined), the figure is -4.9%; as for `CN1C2CCC1CC(OC(=O)c1cc(Cl)cc(Cl)c1)C2` (centres undefined), -9.67%; as for `NC(CCP(=O)(O)O)C(=O)O` (centres undefined), -10.6%.
The same measure, in the same setting: as for `O=C(O)[C@@H]1CCN1`, the figure is -5.9%.
Turning to `C[N+]1(C)C2CCC1CC(OC(=O)C(CO)c1ccccc1)C2` (centres undefined), the compound was called inactive.
Turning to `Cn1cnc(CCN)c1`, the “activation” value was -6.27%.
On the same count and under the same terms, as for `NC(=O)CN1CC(O)CC1=O` (centres undefined), the figure is 6.74%; as for `CCCN(CCC)[C@@H]1CCc2ccc(O)cc2C1`, 0.619%.
The same measure, in the same setting: as for `CC(C)NC(C)Cc1ccc(I)cc1` (centres undefined), the figure is -0.95%.
Same read-out and setting: as for `COc1cc(C(O)CN)ccc1O` (centres undefined), the figure is -5.96%.
With `C[C@@H](N)Cc1cnc[nH]1`, the “activation” value was -5.52%.
`CCCN1CCO[C@@H]2c3cc(O)ccc3OC[C@H]21`: the outcome was inactive.
As for `CC(Cc1ccc(O)cc1)NCC(O)c1cc(O)cc(O)c1` (centres undefined), the “activation” value was -4.59%.
Regarding `C[C@]12CCC3C(CC[C@H]4C[C@H](O)CC[C@]34C)C1CC[C@@H]2C(=O)CO` (some centres undefined), the “activation” value is -9.13%.
The same measure, in the same setting: then `CS(=N)(=O)CC[C@H](N)C(=O)O` (some centres undefined), with -4.18%; and `O=C1CCCN1CC#CCN1CCCC1`, with -3.73%.
Same read-out and setting: then `NCc1cc(=O)[nH]o1`, with -6.89%.
Same read-out and setting: then `CC(=O)[C@H]1CCC2C3CC[C@H]4C[C@H](O)CC[C@]4(C)C3CC[C@@]21C` (some centres undefined), with -6.26%; and `CNCCc1c[nH]c2ccc(O)cc12`, with -15.8%; and `C=CCN1CC[C@]23CCCCC2[C@H]1Cc1ccc(O)cc13` (some centres undefined), with -0.81%.
For the compound `O=C(O)Cc1cnc[nH]1`, the “activation” value was 2.66%.
The same measure, in the same setting: then `CN[C@@H]1C[C@@H](c2ccc(Cl)c(Cl)c2)c2ccccc21`, with -41.5%.
Still for that read-out and setting: then `Clc1cnc(Oc2ccc(Oc3ncc(Cl)cc3Cl)cc2)c(Cl)c1`, with -2.92%.

Tested on in the next assay: not listed separately
Kind of assay: qHTS assay for small molecule agonists of the antioxidant response element (ARE) signaling pathway measured by Nrf2-dependant transcriptional activity (AID 720636; active means well fitted curve in the direction sought with a large enough effect in the repeat runs; an effect the other way counts as inactive or inconclusive; further: % of control where 0% means no effect). The following applies: ARE-luc HepG2, Nrf2 luciferase reporter, 16 h; series mostly up to 92.4 µM; activation: at the top concentration. The gist of the method: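 We exposed ARE-luc HepG2 cells, seeded in assay medium with 1% dialyzed FBS and allowed 6 hr to adhere, to test compounds overnight (16 hr, 37 C) before measuring luciferase with ONE-Glo.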
In the case of `COCCOCCO`, the Potency entry was “inactive”.
For `O=C(O)COc1ccccc1`, the “activation” value was -0.878%.
As for `O=C(O)C(Cl)Cl`, the Potency entry is “inactive”.
With `O=C(O)c1cc(Oc2ccc(C(F)(F)F)cc2Cl)ccc1[N+](=O)[O-]`, the “activation” value was 0.445%.
On to `Clc1cnc(Oc2ccc(Oc3ncc(Cl)cc3Cl)cc2)c(Cl)c1`, for which the “activation” value was -0.431%.

Tested on in another assay: not listed separately
Put plainly: qHTS assay for small molecule agonists of the antioxidant response element (ARE) signaling pathway measured by Nrf2-dependant transcriptional activity - cell viability counter screen (AID 720653; active means well fitted curve in the direction sought with a large enough effect in the repeat runs; an effect the other way counts as inactive or inconclusive; further: on the % scale 0 is the no-effect control and ±100 the full control effect). The following applies: ARE-bla HepG2 viability, CellTiter-Glo ATP luminescence, 16 h; max response: active compounds read low. The gist of the method:
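ARE-bla HepG2 cells treated with compounds for 16 h at 37C; this counter screen measures viability as intracellular ATP by CellTiter-Glo luminescence after 30 min at room temperature.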
As to `O=[N+]([O-])c1c2ccccc2cc2ccccc12`, the max response is -1.85%.
The same measure, in the same setting: then `COCCOCCO`, with -0.036% and -2.85%; and `O=C(O)COc1ccccc1`, with -7.55%.
Still for that read-out and setting: then `O=C(O)C(Cl)Cl`, with -10.5% and 2.18%; and `O=C(O)c1cc(Oc2ccc(C(F)(F)F)cc2Cl)ccc1[N+](=O)[O-]`, with -5.54%.
Same read-out and setting: as for `Clc1cnc(Oc2ccc(Oc3ncc(Cl)cc3Cl)cc2)c(Cl)c1`, the figure is -6.15%.

A further assay concerns the target T1, Hexokinase-4 (Homo sapiens) + Glucokinase regulatory protein (Homo sapiens) (UniProt P35557+Q14397). Kind of assay: qHTS assay for inhibitors of recombinant human GCK-GKRP interaction: Diaphorase-coupled assay (AID 743205). The settings on record: G6PDH/diaphorase resorufin fluorescence; series mostly up to 57.5 µM; activity change, positive = activation: at the top concentration. The essentials:
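A kinetic fluorescence read (Ex 525/Em 590 nm, every minute for 30 minutes) tracked resorufin from a G6PDH-diaphorase coupled GCK reaction. It contained 10 nM GST-GCK, 10 nM FLAG-GKRP, 5 mM glucose, 0.4 mM ATP in Hepes pH 7.6. Normalized to with/without-enzyme DMSO controls.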
With `CNCCc1ccc(O)c(O)c1`, the “activity change, positive = activation” value is -28.2%.
Consider `O=C(Cc1ccc(Cl)c(Cl)c1)N1CCCCC1CN1CCCC1` (centres undefined), for which the “activity change, positive = activation” value is 0.972%.
For the compound `O=C(O)CC[N+](=O)[O-]`, the “activity change, positive = activation” value is -4.02%.
Same read-out and setting: as for `CCCN(CCC)C1CCc2ccc(O)cc2C1` (centres undefined), the figure is -3.23%; as for `CN1C2CCC1CC(OC(=O)c1cc(Cl)cc(Cl)c1)C2` (centres undefined), -2.15%.
Still for that read-out and setting: then `NC(CCP(=O)(O)O)C(=O)O` (centres undefined), with -4.45%; and `O=C(O)[C@@H]1CCN1`, with 1.51%.
As for `C[N+]1(C)C2CCC1CC(OC(=O)C(CO)c1ccccc1)C2` (centres undefined), the result was inactive.
On to `Cn1cnc(CCN)c1`, for which the “activity change, positive = activation” value was 0.444%.
For `NC(=O)CN1CC(O)CC1=O` (centres undefined), the “activity change, positive = activation” value was -2.5%.
Regarding `CCCN(CCC)[C@@H]1CCc2ccc(O)cc2C1`, the “activity change, positive = activation” value is -6.83%.
In the case of `CC(C)NC(C)Cc1ccc(I)cc1` (centres undefined), the “activity change, positive = activation” value was -1.41%.
Same read-out and setting: as for `COc1cc(C(O)CN)ccc1O` (centres undefined), the figure is -3.45%; as for `C[C@@H](N)Cc1cnc[nH]1`, -6.08%.
With `CCCN1CCO[C@@H]2c3cc(O)ccc3OC[C@H]21`, the result was inactive.
In the case of `CC(Cc1ccc(O)cc1)NCC(O)c1cc(O)cc(O)c1` (centres undefined), the “activity change, positive = activation” value is -5.74%.
On to `C[C@]12CCC3C(CC[C@H]4C[C@H](O)CC[C@]34C)C1CC[C@@H]2C(=O)CO` (some centres undefined), for which the “activity change, positive = activation” value is -3.23%.
Still for that read-out and setting: then `CS(=N)(=O)CC[C@H](N)C(=O)O` (some centres undefined), with 0.352%; and `O=C1CCCN1CC#CCN1CCCC1`, with -0.0836%; and `NCc1cc(=O)[nH]o1`, with -0.898%.
Same read-out and setting: then `CC(=O)[C@H]1CCC2C3CC[C@H]4C[C@H](O)CC[C@]4(C)C3CC[C@@]21C` (some centres undefined), with -3.32%.
For the compound `CNCCc1c[nH]c2ccc(O)cc12`, the “activity change, positive = activation” value is -25.8%.
Same read-out and setting: then `C=CCN1CC[C@]23CCCCC2[C@H]1Cc1ccc(O)cc13` (some centres undefined), with -5.19%; and `O=C(O)Cc1cnc[nH]1`, with -1.57%.
Same read-out and setting: then `CN[C@@H]1C[C@@H](c2ccc(Cl)c(Cl)c2)c2ccccc21`, with -6.25%.
On the same count and under the same terms, then `Clc1cnc(Oc2ccc(Oc3ncc(Cl)cc3Cl)cc2)c(Cl)c1`, with -2.3%.

In a further assay the target is T1, Hexokinase-4 (Homo sapiens) + Glucokinase regulatory protein (Homo sapiens). Put plainly: qHTS assay for inhibitors of recombinant human GCK-GKRP interaction: ADP-Glo assay (AID 743206).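 Further: plate controls were DMSO plus enzyme for no effect and no enzyme for full effect.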 The following applies: ADP-Glo luminescence, 60 min, 0% = vehicle-only wells with enzyme present; series mostly up to 76.9 µM; activity, positive = activation: at the top concentration. The gist of the method:
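Pin-transferred compounds meet a 15 nM GST-GCK/15 nM FLAG-GKRP/2 uM S6P mix (dispense concentrations). ATP is then added to 0.4 mM final with 5 mM glucose, and the reaction runs 60 min at room temperature. ADP is quantified luminescently.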
For the compound `CNCCc1ccc(O)c(O)c1`, the “activity, positive = activation” value is -3.3%.
Take `O=C(Cc1ccc(Cl)c(Cl)c1)N1CCCCC1CN1CCCC1` (centres undefined): the “activity, positive = activation” value is 2.94%.
For the compound `O=C(O)CC[N+](=O)[O-]`, the “activity, positive = activation” value was 3.54%.
On the same count and under the same terms, as for `CCCN(CCC)C1CCc2ccc(O)cc2C1` (centres undefined), the figure is 1.05%.
Take `CN1C2CCC1CC(OC(=O)c1cc(Cl)cc(Cl)c1)C2` (centres undefined): the “activity, positive = activation” value is 2.54%.
Turning to `NC(CCP(=O)(O)O)C(=O)O` (centres undefined), the “activity, positive = activation” value was 0.0922%.
Same read-out and setting: then `O=C(O)[C@@H]1CCN1`, with 4.73%.
Turning to `C[N+]1(C)C2CCC1CC(OC(=O)C(CO)c1ccccc1)C2` (centres undefined), the outcome was inactive.
Turning to `Cn1cnc(CCN)c1`, the “activity, positive = activation” value was 2.21%.
Same read-out and setting: as for `NC(=O)CN1CC(O)CC1=O` (centres undefined), the figure is 0.878%.
Same read-out and setting: then `CCCN(CCC)[C@@H]1CCc2ccc(O)cc2C1`, with 3.71%; and `CC(C)NC(C)Cc1ccc(I)cc1` (centres undefined), with 2.18%.
Same read-out and setting: as for `COc1cc(C(O)CN)ccc1O` (centres undefined), the figure is 0.336%; as for `C[C@@H](N)Cc1cnc[nH]1`, -0.6%.
Regarding `CCCN1CCO[C@@H]2c3cc(O)ccc3OC[C@H]21`, the outcome was inactive.
Regarding `CC(Cc1ccc(O)cc1)NCC(O)c1cc(O)cc(O)c1` (centres undefined), the “activity, positive = activation” value was 0.326%.
Same read-out and setting: as for `C[C@]12CCC3C(CC[C@H]4C[C@H](O)CC[C@]34C)C1CC[C@@H]2C(=O)CO` (some centres undefined), the figure is 4.99%; as for `CS(=N)(=O)CC[C@H](N)C(=O)O` (some centres undefined), -1.31%; as for `O=C1CCCN1CC#CCN1CCCC1`, 3.07%.
For the compound `NCc1cc(=O)[nH]o1`, the “activity, positive = activation” value was 2.29%.
The same measure, in the same setting: then `CC(=O)[C@H]1CCC2C3CC[C@H]4C[C@H](O)CC[C@]4(C)C3CC[C@@]21C` (some centres undefined), with 2.88%; and `CNCCc1c[nH]c2ccc(O)cc12`, with 3.95%.
Same read-out and setting: then `C=CCN1CC[C@]23CCCCC2[C@H]1Cc1ccc(O)cc13` (some centres undefined), with -0.813%; and `O=C(O)Cc1cnc[nH]1`, with 0.182%; and `CN[C@@H]1C[C@@H](c2ccc(Cl)c(Cl)c2)c2ccccc21`, with 1.82%.
Turning to `Clc1cnc(Oc2ccc(Oc3ncc(Cl)cc3Cl)cc2)c(Cl)c1`, the “activity, positive = activation” value is 0.177%.
